Compounds without any hit were thinned out: in the full panel of roughly 79,000, 15% have a hit. Values without a mark were called inactive. Calls of active or inactive are those of the source. No stated cut-off is given here; in the data, active means growth inhibition above about 70%; inactive means the rest.

Experimental findings from PubChem BioAssay (NCI) are described below.

One assay is described as follows: NCI Yeast Anticancer Drug Screen. Data for the rad50 strain (AID 155).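 Further: 0% = growth of vehicle-only cultures of the same strain.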 As to conditions: S. cerevisiae rad50 strain growth inhibition; at 5.0 µM (retest, dose inferred, filed as 0.5); stronger effect = higher value. The method, boiled down:
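Inhibition values express reduced yeast growth in compound-treated cultures relative to vehicle-treated controls.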
For `CCCCCCCCCC1OCC(C)O1` (stereo not given), the growth inhibition is 3%.

Take `O=[N+]([O-])c1ccc2c(c1)/C(=C/c1ccc(O)cc1)c1ccccc1-2`: the growth inhibition was 9%.

As for `COc1cc2c(cc1OC(C)=O)C(=O)C(Br)(Br)CCC2`, the growth inhibition is 66%.

Regarding `COC(=O)c1cc2c(oc1=O)-c1ccccc1N(C=O)C2`, the growth inhibition is -3%.

Take `CC(=O)Nc1ccc(S(=O)(=O)/N=C2\C=CC(=O)c3ccccc32)cc1`: the growth inhibition is 2%.

For the compound `C/C(=N/NC(=S)N(C)C)c1ccccc1O`, the growth inhibition was 2%.

As for `CC(CN(C)C)C(=O)/C=C/c1c(Cl)cccc1Cl` (stereo not given), the growth inhibition is 2%.

Consider `N#CC(O)C(Br)(Br)Br` (stereo not given), for which the growth inhibition is -3%.

`C=Cc1cc(N=Nc2ccc([N+](=O)[O-])cc2)ccc1N(C)C`: the growth inhibition is 6%.

In the case of `Cc1cccnc1NC(=S)Nc1ccccc1Cl`, the growth inhibition was 2%.

For the compound `O=C1C=CC(=O)c2c(O)c(N3CCC[C@@H]3CO)c(Cl)c(O)c21`, the growth inhibition was 20%.

Take `Cc1cc(C(=O)O)c(C)c2c1sc1ccccc12`: the growth inhibition is 6%.

Turning to `COc1cccc2c1OC(c1ccc(Cl)cc1)C([N+](=O)[O-])=C2` (stereo not given), the growth inhibition was 94% (active).

As for `CC1=C(C(=O)Nc2cccc(Cl)c2)C(c2ccccc2F)C(C(=O)Nc2cccc(Cl)c2)=C(C)N1`, the growth inhibition is 44%.

As to `Cc1ccc(C2C(O)=C(c3ccccc3)Sc3ccc(C)cc32)cc1` (stereo not given), the growth inhibition was 12%.

`CC(=O)Oc1ccc(C)c(C(C)C(Cl)(Cl)Cl)c1` (stereo not given): the growth inhibition is 0%.

As to `CCCC(=O)Oc1ccc(-c2ccc(Br)cc2)cc1`, the growth inhibition is 4%.

`CCCCC#CCOC(=O)c1cc([N+](=O)[O-])cc([N+](=O)[O-])c1`: the growth inhibition is 97% (active).

Take `COC(=O)c1ccc(Cl)c(Cl)c1`: the growth inhibition is 1%.

In the case of `Cc1cc(Br)c2ccccc2c1N`, the growth inhibition was 1%.

As for `C=C1N(S(=O)(=O)c2ccc(C)cc2)C(=O)OCC12CCCC2`, the growth inhibition is -22%.

With `CCCCCCCCN=C(N)c1ccc(C(=O)OCC2CCCCC2)cc1`, the growth inhibition was 98% (active).

With `Nc1ccc2ccc3cccc4ccc1c2c34`, the growth inhibition is 1%.

For `C=C(Br)CN(CC(=C)Br)C(C)=O`, the growth inhibition was 17%.

For the compound `[Ce+3].[Cl-].[O-]/N=C(\c1ccccc1)c1ccccn1.[O-]/N=C(\c1ccccc1)c1ccccn1.[O-]/N=C(\c1ccccc1)c1ccccn1`, the growth inhibition is 36%.

For the compound `O=CCCCc1cc2c(cc1Br)CCC2`, the growth inhibition was 0%.

As to `C1=C(CC2=C[P+](c3ccccc3)(c3ccccc3)C=C(c3ccccc3)O2)OC(c2ccccc2)=C[P+]1(c1ccccc1)c1ccccc1`, the growth inhibition is 17%.

Turning to `CC/C=C(\C)CC(C)O` (stereo not given), the growth inhibition is -3%.

As to `CCC(c1ccc(Cl)cc1)C(C#N)c1ccc(Cl)cc1` (stereo not given), the growth inhibition was 10%.

For the compound `CN1/C(=C/C=C/C(I)=C/C=C/C2=[N+](C)c3ccccc3C2(C)C)C(C)(C)c2ccccc21`, the growth inhibition was 1%.

`Nc1ccc(N)c2c1C(=O)c1ccccc1C2=O`: the growth inhibition is 32%.

Turning to `CN1C=COC1N=C1CCCCC1` (stereo not given), the growth inhibition was 13%.

Regarding `Clc1ccc(Cc2nc3ccccc3s2)c(Cl)c1`, the growth inhibition was 39%.

Consider `O=CC1(c2ccc(Cl)cc2)NC(=O)NC1=O` (stereo not given), for which the growth inhibition is -1%.

For `O=C(CSc1nnc(-c2ccc(N=Cc3ccc(Cl)cc3)cc2)o1)Nc1ccc(Cl)cc1Cl`, the growth inhibition was 14%.

As for `O=C(Oc1ccccc1)C1CCCCC1C(=O)Oc1ccccc1` (stereo not given), the growth inhibition was -16%.

`O=C(O)Cc1ccc2c(c1O)C(=O)c1ccccc1C2=O`: the growth inhibition was 1%.

As for `O=[N+]([O-])c1cccc(F)c1O`, the growth inhibition was 5%.

Turning to `CCc1nc2c(O)ccc(O)c2nc1C`, the growth inhibition was -137%.

With `COC(=O)N/N=C(/CC1(O)C(=O)Nc2ccccc21)c1ccc(Cl)cc1Cl` (stereo not given), the growth inhibition was 21%.

The same assay, now with this note: S. cerevisiae rad50 strain growth inhibition; at 50.0 µM (retest, dose inferred, filed as 5.0); stronger effect = higher value.
Turning to `CCCCCCCCCC1OCC(C)O1` (stereo not given), the growth inhibition was 30%.

As to `O=[N+]([O-])c1ccc2c(c1)/C(=C/c1ccc(O)cc1)c1ccccc1-2`, the growth inhibition is 86% (active).

Turning to `COc1cc2c(cc1OC(C)=O)C(=O)C(Br)(Br)CCC2`, the growth inhibition is 99% (active).

`COC(=O)c1cc2c(oc1=O)-c1ccccc1N(C=O)C2`: the growth inhibition was -8%.

As to `CC(=O)Nc1ccc(S(=O)(=O)/N=C2\C=CC(=O)c3ccccc32)cc1`, the growth inhibition is 27%.

Regarding `C/C(=N/NC(=S)N(C)C)c1ccccc1O`, the growth inhibition was 13%.

Take `CC(CN(C)C)C(=O)/C=C/c1c(Cl)cccc1Cl` (stereo not given): the growth inhibition is 88% (active).

For the compound `N#CC(O)C(Br)(Br)Br` (stereo not given), the growth inhibition was 61%.

Turning to `C=Cc1cc(N=Nc2ccc([N+](=O)[O-])cc2)ccc1N(C)C`, the growth inhibition was 12%.

For `Cc1cccnc1NC(=S)Nc1ccccc1Cl`, the growth inhibition is 99% (active).

As to `O=C1C=CC(=O)c2c(O)c(N3CCC[C@@H]3CO)c(Cl)c(O)c21`, the growth inhibition is 65%.

Turning to `Cc1cc(C(=O)O)c(C)c2c1sc1ccccc12`, the growth inhibition is 87% (active).

On to `COc1cccc2c1OC(c1ccc(Cl)cc1)C([N+](=O)[O-])=C2` (stereo not given), for which the growth inhibition is 96% (active).

For the compound `CC1=C(C(=O)Nc2cccc(Cl)c2)C(c2ccccc2F)C(C(=O)Nc2cccc(Cl)c2)=C(C)N1`, the growth inhibition is 44%.

With `Cc1ccc(C2C(O)=C(c3ccccc3)Sc3ccc(C)cc32)cc1` (stereo not given), the growth inhibition is 33%.

Consider `CC(=O)Oc1ccc(C)c(C(C)C(Cl)(Cl)Cl)c1` (stereo not given), for which the growth inhibition was 30%.

With `CCCC(=O)Oc1ccc(-c2ccc(Br)cc2)cc1`, the growth inhibition was 93% (active).

Consider `CCCCC#CCOC(=O)c1cc([N+](=O)[O-])cc([N+](=O)[O-])c1`, for which the growth inhibition was 99% (active).

For `COC(=O)c1ccc(Cl)c(Cl)c1`, the growth inhibition was 20%.

Consider `Cc1cc(Br)c2ccccc2c1N`, for which the growth inhibition was 69%.

For the compound `C=C1N(S(=O)(=O)c2ccc(C)cc2)C(=O)OCC12CCCC2`, the growth inhibition was 3%.

For `CCCCCCCCN=C(N)c1ccc(C(=O)OCC2CCCCC2)cc1`, the growth inhibition was 99% (active).

`Nc1ccc2ccc3cccc4ccc1c2c34`: the growth inhibition is 98% (active).

Consider `C=C(Br)CN(CC(=C)Br)C(C)=O`, for which the growth inhibition was 21%.

As for `[Ce+3].[Cl-].[O-]/N=C(\c1ccccc1)c1ccccn1.[O-]/N=C(\c1ccccc1)c1ccccn1.[O-]/N=C(\c1ccccc1)c1ccccn1`, the growth inhibition was 66%.

As to `O=CCCCc1cc2c(cc1Br)CCC2`, the growth inhibition is 62%.

With `C1=C(CC2=C[P+](c3ccccc3)(c3ccccc3)C=C(c3ccccc3)O2)OC(c2ccccc2)=C[P+]1(c1ccccc1)c1ccccc1`, the growth inhibition is 96% (active).

As for `CC/C=C(\C)CC(C)O` (stereo not given), the growth inhibition is 16%.

For `CCC(c1ccc(Cl)cc1)C(C#N)c1ccc(Cl)cc1` (stereo not given), the growth inhibition is 55%.

For `CN1/C(=C/C=C/C(I)=C/C=C/C2=[N+](C)c3ccccc3C2(C)C)C(C)(C)c2ccccc21`, the growth inhibition was 88% (active).

As to `Nc1ccc(N)c2c1C(=O)c1ccccc1C2=O`, the growth inhibition was 72% (active).

Regarding `CN1C=COC1N=C1CCCCC1` (stereo not given), the growth inhibition is 10%.

With `Clc1ccc(Cc2nc3ccccc3s2)c(Cl)c1`, the growth inhibition is 98% (active).

As to `O=CC1(c2ccc(Cl)cc2)NC(=O)NC1=O` (stereo not given), the growth inhibition was 1%.

For the compound `O=C(CSc1nnc(-c2ccc(N=Cc3ccc(Cl)cc3)cc2)o1)Nc1ccc(Cl)cc1Cl`, the growth inhibition was 99% (active).

For the compound `O=C(Oc1ccccc1)C1CCCCC1C(=O)Oc1ccccc1` (stereo not given), the growth inhibition is -12%.

Regarding `O=C(O)Cc1ccc2c(c1O)C(=O)c1ccccc1C2=O`, the growth inhibition was 20%.

In the case of `O=[N+]([O-])c1cccc(F)c1O`, the growth inhibition is 87% (active).

As for `CCc1nc2c(O)ccc(O)c2nc1C`, the growth inhibition was 33%.

With `COC(=O)N/N=C(/CC1(O)C(=O)Nc2ccccc21)c1ccc(Cl)cc1Cl` (stereo not given), the growth inhibition is 97% (active).
